A selection: hits, their analogues and other compounds. The true share with any hit is near 9%.
G9a inh = qHTS Assay for Inhibitors of Histone Lysine Methyltransferase G9a. hit rate 8.8% among 350,000. G9a H3K9 monomethylation, AlphaScreen, 2 h. AID 504332, 2011. Potency, µM (top dose mostly 102 µM), for inactives: at the top dose activity, negative = inhibition, most hits filed as inhibitors; further: on the % scale 0 is the no-effect control and ±100 the full control effect; nearly all actives have a fitted effect of over 75% in size
Target sequence (Q96KQ7 913-1193 limits assumed): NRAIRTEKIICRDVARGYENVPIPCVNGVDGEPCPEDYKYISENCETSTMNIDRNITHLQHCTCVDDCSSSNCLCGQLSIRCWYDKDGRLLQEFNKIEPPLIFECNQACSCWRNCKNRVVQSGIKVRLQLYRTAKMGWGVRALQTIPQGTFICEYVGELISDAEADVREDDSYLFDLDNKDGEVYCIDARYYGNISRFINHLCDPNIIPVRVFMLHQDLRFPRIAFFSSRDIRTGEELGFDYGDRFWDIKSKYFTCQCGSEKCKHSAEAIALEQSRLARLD
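Enzyme 20 nM + cpd, 15 min RT; add b-H3K9 pep 500 nM / SAM 20 uM; 2 h RT; anti-H3K9me1 Ab 0.5 ug/mL + SA donor / anti-rabbit acceptor beads 20 ug/mL each, 10 min; AlphaScreen read.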
BAZ2B inh = qHTS Assay for Inhibitors of BAZ2B | hit rate 4.4% among 360,000 | Potency, µM (highest dose often 114 µM), inactives show at the top dose activity change, negative = inhibition, usual class: inhibitors | AID 504333, 2011 | AlphaScreen BAZ2B-H3K14Ac peptide displacement | Bromodomain adjacent to zinc finger domain protein 2B (Homo sapiens), Q9UIF8; further: on the % scale 0 is the no-effect control and ±100 the full control effect; nearly all actives have a fitted effect of over 60% in size
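BAZ2B (50 nM) with biotin-H3(5-23)K14Ac peptide (50 nM) in PBS pH 7.4, 0.01% Tween-20, preformed 30 min, then compound 30 min at room temperature; top concentration 110uM. AlphaScreen streptavidin donor/nickel chelate acceptor beads (10 ug/mL final), 20 min dark, signal read.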
HP1b chromo inh = HTS for Inhibitors of HP1-beta Chromodomain Interactions with Methylated Histone Tails; Potency, µM (top dose mostly 114 µM), for the others: at the top dose activity change, negative = inhibition, hits mostly inhibitors; AID 540317, 2011; AlphaScreen HP1-beta / biotin-H3K9me3 peptide binding; hit rate 0.56% among 390,000; further: nearly all actives have a fitted effect of over 70% in size
Target sequence (P83916 whole entry, looked up): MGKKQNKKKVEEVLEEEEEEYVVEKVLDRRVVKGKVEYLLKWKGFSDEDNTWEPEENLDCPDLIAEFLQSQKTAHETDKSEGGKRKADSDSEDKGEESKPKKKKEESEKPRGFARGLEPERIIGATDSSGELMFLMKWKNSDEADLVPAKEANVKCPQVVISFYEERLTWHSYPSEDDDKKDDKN
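HP1-beta protein (50 nM final) preincubated 30 min at room temperature with biotinylated H3(1-18)K9me3 peptide (50 nM) in PBS pH 7.4, 0.01% Tween-20, then compound added for 30 min. AlphaScreen streptavidin donor/nickel chelate acceptor beads (10 ug/mL final), 30 min dark, luminescence read.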
PLK1 PBD block = qHTS for Inhibitors of PLK1-PDB (polo-like kinase 1 - polo-box domain): Primary Screen. Potency, µM, inactives show max response, negative = inhibition, usual class: inhibitors. Serine/threonine-protein kinase PLK1 (Homo sapiens), P53350. Plk1 PBD binding of FITC phosphopeptide, fluorescence polarization. hit rate 2.8% among 360,000; further: series mostly up to about 57 µM; on the % scale 0 is the no-effect control and ±100 the full control effect; nearly all actives have a fitted effect of over 65% in size
JMJD2A Tudor inh = qHTS Assay for Inhibitors of JMJD2A-Tudor Domain; Lysine-specific demethylase 4A (Homo sapiens), O75164; AlphaScreen JMJD2A-Tudor / H3K4me3 peptide binding; Potency, µM (top dose mostly 114 µM), for the others: top-dose activity change, negative = inhibition, most hits filed as inhibitors; hit rate 4.4% among 390,000; AID 504339, 2011; further: on the % scale 0 is the no-effect control and ±100 the full control effect; nearly all actives have a fitted effect of over 50% in size
12-LOX inh = Primary qHTS assay for inhibitors of human arachidonate 12S-lipoxygenase (ALOX12): Round 2; Polyunsaturated fatty acid lipoxygenase ALOX12 (Homo sapiens), P18054; purified 12hLO, xylenol orange hydroperoxide absorbance; Potency, µM (doses to about 108 µM), for the others: top-dose activity change, negative = inhibition, usual class: inhibitors; hit rate 1.1% among 580,000; AID 1671190, 2021; further: on the % scale 0 is the no-effect control and ±100 the full control effect
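Purified human 12hLO at 150 nM in 25 mM Hepes, 0.01% Triton X-100, pH 7.0, preincubated 15 min at room temperature with compound. Reaction started with 40 uM arachidonic acid, 30 min at room temperature. Hydroperoxide measured by Fe-xylenol orange, 573/405 nm absorbance ratio.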
* = called active by the depositor; ? = inconclusive; . = no result shown; [ ] = remark or other dose. The call rests on the fitted dose curve; in most records, active means well fitted curve in the direction sought with a large enough effect; inconclusive means small, poorly fitted or top-dose-only effect, or another doubt; inactive means no such curve, though single readings can be large; an effect the other way counts as inactive or inconclusive. Potency means the concentration at half of the fitted maximal effect.

SMILES	G9a inh	BAZ2B inh	HP1b chromo inh	PLK1 PBD block	JMJD2A Tudor inh	12-LOX inh
O=C(CC1CCCC1)N[C@H](C(=O)N1CCC[C@H]1C(=O)NCCc1ccccc1Cl)c1ccccc1	.	.	.	.	.	-11.8%
Cc1cccc(NC(=O)CCCn2nc(C)c3c(C)n(-c4ccccc4)nc3c2=O)c1C	0.9%[59 µM]	-15.7%	23.9%	.	-15.9%	-23.4%
CCn1ccc(C(=O)NC2CCN(C(=O)N3CC4CC(C3)[C@H]3CCCC(=O)N3C4)CC2)n1 (stereo not given in full)	.	.	.	.	.	29.4%
O=Cc1c(NC2CCCCC2)c2ccccc2[nH]c1=O	-3.3%	-4.3%	35.3%	-2.3%	11.4%[57.1 µM]	0.0%
CNC(=O)C1CC(=O)N(c2ccc(OCC(=O)Nc3ccc(F)cc3)cc2)C1 (stereo not given)	.	.	-18.9%[57 µM]	26.7µM*	-27.7%	8.3%
COc1ccc(S(=O)(=O)NC(CC(=O)O)c2ccco2)cc1 (stereo not given)	1.2%	3.1%	32.2%	1.9%	-3.5%	3.2%
CC1(C(=O)NS(=O)(=O)c2ccccc2C(F)(F)F)CCN1C(=O)CCc1ccccc1 (stereo not given)	.	.	.	-7.8%	.	-24.5%
CCCCn1c(Nc2ccccc2)nc2ccccc21	3.6%	4.3%	7.6%	-3.0%	-8.5%	-10.8%
COc1ccc(-c2csc(NC(=O)CSCC(=O)Nc3cc(C)on3)n2)cc1OC	39.8µM*	-6.2%	-8.9%	?	-22.4%	-6.5%
COc1ccc(NC(=O)COc2ccccc2F)cc1S(=O)(=O)N1CCCCC1	.	-16.3%	10.9%	-0.6%	-14.0%	?
OC(COc1ccccc1)CN1CCC(Cc2ccccc2)CC1 (stereo not given)	-24.9%	1.3%	17.1%	-5.2%	-16.2%	7.94µM*
CC1CCCC(C)N1C(=O)CNCc1ccc2c(c1)OCO2 (stereo not given)	50.1µM*	?	1.1%	-2.5%	50.1µM*	?
CC(C)CCN1CCC(CN2CCNC(=O)C2=O)CC1	.	.	28.4%	-2.8%	89.1µM*	?
COc1cccc(C2c3c(oc4ccccc4c3=O)C(=O)N2CCCN2CCOCC2)c1 (stereo not given)	50.1µM*	-0.2%	47.2%	-10.6%	-9.3%	111.8%
Cc1c(C(=O)N2CCOCC2)c(S(=O)(=O)Nc2ccc(C(C)C)cc2)c(C)n1C	7.0%	-19.4%[57.1 µM]	-7.2%	26.7µM*	?	30.3%
Cc1c(NC(=O)C(C)OC(=O)c2cc(-c3cccc4ccccc34)nc3ccccc23)c(=O)n(-c2ccccc2)n1C (stereo not given)	11.2µM*	-4.7%	-2.7%	-10.3%	-27.1%	5.7%
Cc1noc(C)c1CCC(=O)NC1CCCN(Cc2ccc(Cl)cc2)C1 (stereo not given)	.	-6.2%	25.7%	-12.0%	-5.5%	2.6%
CCn1c(=O)cc(SCC(=O)N2CCN(C3CCCCC3)CC2)c2ccccc21	-5.7%[59 µM]	1.7%	24.0%	0.0%	-10.8%	-6.6%
O=C(NC1CCCCCCC1)c1ccc2c(c1)OCO2	-5.4%	-0.1%	55.5%	-15.3%	-5.7%	-13.6%
CCN(CC)c1ccc(CNc2nc3ccccc3n2CC)cc1	31.6µM*	44.7µM*	?	-19.0%	?	-14.5%
Cc1c(C=O)c2ccccn2c1C(=O)c1cccs1	50.1µM*	-25.7%	33.2%	-6.6%	-0.7%	-22.2%
CCS(=O)(=O)N1C[C@@H](C(N)=O)[C@H](C2CCN(C)CC2)C1	.	.	.	.	.	27.6%
COC(=O)/C=c1/s/c(=C(/C#N)C(=O)N2CCOCC2)n(-c2ccccc2)c1=O	?	-0.9%	-13.5%	26.7µM*	-11.5%[11.4 µM]	234.6%[57.4 µM]
O=C(O)c1ccc(/C=C/C(=O)c2ccco2)cc1	.	.	.	.	.	-25.8%
O=[N+]([O-])c1ccc(S(=O)(=O)Nc2ccc(S(=O)(=O)N3CCCC3)cc2)cc1	35.5µM*	-20.5%	13.6%	-5.9%	-0.7%	-0.2%
SMILES	G9a inh	BAZ2B inh	HP1b chromo inh	PLK1 PBD block	JMJD2A Tudor inh	12-LOX inh
COc1ccc(C2=NN(c3nc4ccccc4s3)C(=O)/C2=C\N(C)C)cc1	9.1%[59 µM]	3.2%	10.2%	-8.5%	-21.9%	22.4µM*
C=CCNc1nc(C(=O)OCC(=O)Nc2ccc(S(N)(=O)=O)cc2)cs1	-36.3%	89.1µM*	-0.3%	-6.7%	?	-26.2%
O=C(COC(=O)c1c(Cl)ccc(Cl)c1Cl)NC1CCS(=O)(=O)C1 (stereo not given)	5.1%	-4.5%	17.1%	-1.6%	6.1%	0.0%
COc1cccc(CN2CCN(C(=O)c3cccs3)CC2)c1OC	-2.8%[59 µM]	.	14.1%	-9.4%	-12.8%	-4.9%
Cc1ccc(SCCN(C)c2cc(C3CC(O)C3)nc(N)n2)cc1 (stereo not given)	.	.	.	.	.	4.1%
CCN1C(=O)[C@H]2[C@@H](c3ccc(SC4CCCCC4)cc3)N3CCCC[C@@]3(C(=O)OC)[C@H]2C1=O	-16.4%[2.33 µM]	33.5%	25.1%	-7.0%	-17.3%	-8.8%
CC(C)CCC(CCNCc1ccccn1)c1ccc(Cl)cc1 (stereo not given)	-11.5%	?	?	4.1%	79.4µM*	?
CCN(CC)c1ccc(NC(=O)c2ccco2)c(C)c1	?	-12.0%	-7.7%	-7.8%	-35.8%	-25.5%
Cn1nc(C(=O)N2CCCC2)c2ccccc2c1=O	-5.4%[59 µM]	4.4%	8.4%	-8.4%	-14.1%	-18.5%
COc1ccc(C2C(C(=O)c3cccs3)=C(O)C(=O)N2c2nncs2)cc1 (stereo not given)	44.7µM*	?	-0.2%	?	?	?
CCOC(=O)c1c[nH]c2c(C)ccc(Cl)c2c1=O	5.7%	-17.6%	5.6%	18.9µM*	28.2µM*	1.1%
COCCn1ncc(N2CCC(C(=O)N(C)Cc3ccc(N4CCN(C)CC4)cc3)C2)cc1=O (stereo not given)	.	.	.	.	.	49.6%
Cn1nnc(NC(=O)c2cccc(OCc3ccccc3)c2)n1	0.1%[59 µM]	-4.6%	18.3%	-6.4%	-12.5%	?
COc1cccc(OCCCCCN2CCOCC2)c1	-100.3%	-2.8%	10.3%	-6.4%	-14.1%	-20.3%
O=C(/C=C/c1ccco1)NC(=S)Nc1ccc(N2CCCC2)cc1	?	10µM*	35.5µM*	-11.6%	?	?
CSc1ccc(C(c2c(C)[nH][nH]c2=O)c2c(C)[nH][nH]c2=O)cc1	.	-5.0%	14.4%	?	-35.6%	?
CCOC(=O)CSc1nc(-c2ccc(OC)cc2)ns1	5.01µM*	51.5%	19.2%	10.6µM*	26.8%[57.1 µM]	?
Cn1c(-c2cc(Br)ccc2O)n[nH]c1=S	0.501µM*	-33.1%	?	-11.3%	4.47µM*	?
CSc1ccc(/C=N/N2CCN(C)CC2)cc1	-29.6%	?	-10.2%	-12.5%	?	0.0%
c1ccc(-c2nc(NCc3ccco3)c3ccccc3n2)nc1	?	44.7µM*	25.4%	-14.9%	-34.4%[11.4 µM]	7.1%
